From PubChem BioAssay (NCATS)
“And” between values parts separate entries of the source, which are not always exact repeats. Identical values can stand only once. The source made the active and inactive calls. The rule behind the calls is not given here.

target: Nuclear receptor subfamily 1 group I member 2 (Rattus norvegicus) (UniProt Q9R1A7); assay: qHTS assay for small molecule activators of the rat pregnane X receptor (rPXR) signaling pathway (AID 651751); conditions: rPXR reporter cells, luciferase (One-Glo), 24 h
Note: 0% is about no effect.

Sequence of Nuclear receptor subfamily 1 group I member 2 (Rattus norvegicus) (Q9R1A7 whole entry, looked up): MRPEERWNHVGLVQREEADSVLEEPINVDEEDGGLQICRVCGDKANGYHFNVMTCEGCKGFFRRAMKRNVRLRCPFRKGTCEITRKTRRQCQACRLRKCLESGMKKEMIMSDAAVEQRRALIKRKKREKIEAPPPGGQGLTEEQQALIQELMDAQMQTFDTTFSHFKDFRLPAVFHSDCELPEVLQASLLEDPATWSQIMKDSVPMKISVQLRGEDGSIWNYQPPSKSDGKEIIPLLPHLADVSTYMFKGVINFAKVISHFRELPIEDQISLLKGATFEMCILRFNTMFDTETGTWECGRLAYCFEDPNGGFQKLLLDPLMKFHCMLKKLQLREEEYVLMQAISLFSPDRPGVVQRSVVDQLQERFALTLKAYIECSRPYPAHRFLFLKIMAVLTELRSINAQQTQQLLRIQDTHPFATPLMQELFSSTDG

Structure (SMILES) | max response
CS(=O)(=O)c1ccc(C(=O)C2C(=O)CCCC2=O)c([N+](=O)[O-])c1 | 1.13% (inactive)
O=C(O)COc1ccccc1 | -3.8% (inactive)
C1CCC(NC2CCCCC2)CC1 | -4% (inactive) and -4.51% (inactive) and -0.383% (inactive)
O=C(O)COc1nc(Cl)c(Cl)cc1Cl | -1.37% (inactive)
C=CC(=O)NCNC(=O)C=C | 1.16% (inactive) and 0.492% (inactive)
O=C(O)c1cc(Oc2ccc(C(F)(F)F)cc2Cl)ccc1[N+](=O)[O-] | 2.53% (inactive)
O=S(=O)(O)C(F)(F)C(F)(F)C(F)(F)C(F)(F)C(F)(F)C(F)(F)C(F)(F)C(F)(F)F | 2.44% (inactive) and 1.44% (inactive)
O=S(=O)(O)C(F)(F)C(F)(F)C(F)(F)C(F)(F)F | -0.463% (inactive) and -1.11% (inactive)

tested on: not listed separately; assay: qHTS assay for small molecule activators of the human pregnane X receptor (PXR) signaling pathway (AID 720659); conditions: DPX-2 HepG2 CYP3A4-luciferase, 24 h; series mostly up to 92.3 µM

Structure (SMILES) | outcome
O=C(O)COc1ccccc1 | inactive
C1CCC(NC2CCCCC2)CC1 | inactive
C=CC(=O)NCNC(=O)C=C | inactive
O=C(O)c1cc(Oc2ccc(C(F)(F)F)cc2Cl)ccc1[N+](=O)[O-] | inactive
O=S(=O)(O)C(F)(F)C(F)(F)C(F)(F)C(F)(F)C(F)(F)C(F)(F)C(F)(F)C(F)(F)F | inactive
